According to PubChem BioAssay (Tox21):
Results filed as inconclusive are left out. A call without a number means that no potency is given here. Active and inactive are the calls of the source. Calls follow the shape of the dose curve; as a rule, active = well fitted cell-killing curve with a large enough effect in the repeat runs; inconclusive = weak or mixed curves, or effect the other way; inactive = flat fitted curve, though single readings scatter.

Test: qHTS assay to identify small molecule agonists of the estrogen receptor beta (ER-beta) signaling pathway - cell viability counter screen (AID 1259380); also: nearly all actives have a fitted effect of over 30% in size
Details: ER-beta-bla HEK293T viability, CellTiter-Glo luminescence, 16 h; series mostly up to 92.4 µM; activity change, negative = cytotoxicity: at the top concentration
Text: National Center for Advancing Translational Sciences [NCATS]
NIH Chemical Genomics Center [NCGC]
U.S. Environmental Protection Agency [EPA]
National Institutes of Environmental Health Sciences [NIEHS]
National Toxicology Program [NTP]
U.S. Food and Drug Administration [FDA]
Estrogen receptor (ER), a nuclear hormone receptor, plays an important role in development, metabolic homeostasis and reproduction. Two subtypes of ER, ER-alpha and ER-beta, have similar expression patterns with some uniqueness in both types. Endocrine disrupting chemicals (EDCs) and their interactions with steroid hormone receptors like ER causes disruption of normal endocrine function. To identify the compounds that activate ER signaling, an ER beta-UAS-bla GripTite cell line (Life Technologies, Madison, WI, USA) containing a beta-lactamase reporter gene under the control of an UAS response element was used to screen Tox21 10K compound library. The cytotoxicity of the Tox21 compound library against the ER-beta-bla cell line was tested in parallel by measuring the cell viability using CellTiter-Glo assay in the same wells.
Tox21 Assay Protocol Summary:
ER-beta-UAS-bla HEK293T cells were dispensed at 2,000 cells/5 uL of assay medium containing 2% charcoal stripped FBS per well into black wall/clear-bottom 1536-well plates using a Multidrop Combi (ThermoFisher Scientific, Waltham, MA) dispenser. After the assay plates were incubated at a 37C and 5% CO2 for 6 hr, 23 nL of compounds dissolved in DMSO, positive controls or DMSO only was transferred to the assay plate by a Pintool station (Kalypsys, San Diego, CA). The plates were incubated at 37C and 5% CO2 for 16 hr. Then 1 uL of LiveBLAzerTM B/G FRET substrate was added using a BioRAPTR FRD (Flying Reagent Dispenser, Aurora Discovery, San Diego, CA) and then the plates were incubated at room temperature for 2 hours, and fluorescence intensity was measured by an Envision plate reader (PerkinElmer, Shelton, CT). For cell viability readout that measures cytotoxicity, 4 uL/well of CellTiter-Glo reagent was added into the assay plates using a FRD. After 30 min incubation at room temperature, the luminescence intensity in the plates was measured using a ViewLux (PerkinElmer) plate reader.

| SMILES | Potency | activity change, negative = cytotoxicity |
| --- | --- | --- |
| COC(=O)c1cccnc1 | inactive |  |
| CN1C(=O)CC[C@H]1c1cccnc1 | inactive |  |
| CCCCCCCCCCO | inactive |  |
| C=CCc1ccc(OC)c(OC)c1 | inactive |  |
| COc1ccc(C)cc1N | inactive |  |
| CC(=O)CC(C)(C)O | inactive |  |
| CC1(C)NC(=O)NC1=O |  | 1.96% (inactive) |
| O=C(O)/C=C/C(=O)O | inactive |  |
| C=C(C)[C@H]1CC=C(C)C(=O)C1 | inactive |  |
| CNC(=O)Oc1ccc2c(c1)[C@]1(C)CCN(C)[C@@H]1N2C | inactive |  |
| COc1ccccc1OCC(O)CO (stereo not given) | inactive |  |
| CN(C)CCOC(=O)COc1ccc(Cl)cc1 | inactive |  |
| CC(O)CC(C)(C)O (stereo not given) | inactive |  |
| CN(C)c1ccc(Cc2ccc(N(C)C)cc2)cc1 |  | -0.742% (inactive) |
| O=S(=O)(O)c1ccccc1 | inactive |  |
| Cc1ccc([N+](=O)[O-])cc1S(=O)(=O)O | inactive |  |
| CC(CCl)OP(=O)(OC(C)CCl)OC(C)CCl (stereo not given) | inactive |  |
| OC1C(O)C(O)C(O)C(O)C1O (stereo not given) | inactive |  |
| NC(=S)NNC(N)=S | inactive |  |
| CC1(C)OC[C@@H]2O[C@@]3(C(=O)O)OC(C)(C)O[C@H]3[C@@H]2O1 | inactive |  |

| SMILES | Potency | activity change, negative = cytotoxicity |
| --- | --- | --- |
| COc1cc(OC)c(C(=O)CCCN2CCCC2)c(OC)c1 | inactive |  |
| N#Cc1ccccc1 | inactive |  |
| CC(C)(C#N)c1cc(Cn2cncn2)cc(C(C)(C)C#N)c1 | inactive |  |
| CCCCCCCCCCCCCCCCO |  | 6.32% [at 42.5 µM] (inactive) |
| CCCOC(=O)c1ccccc1 | inactive |  |
| CCc1ccccc1CC | inactive |  |
| Nc1nc(N)nc(-c2ccccc2)n1 | inactive |  |
| C=C(C)C(=O)OCC(C)C | inactive |  |
| C=CCCCCCCCCC(=O)O |  | -3.62% [at 42.5 µM] (inactive) |
| O=C1C(c2[nH]c3ccccc3c2O)=Nc2ccccc21 | inactive |  |
| O=C(O)Cn1c(=O)n(Cc2ccc(Br)cc2F)c(=O)c2ccc(Cl)cc21 |  | -5.45% [at 42.5 µM] (inactive) |
| NCCNCCN | inactive |  |
| CC(C)=CCl | inactive |  |
| C[C@]12CCC(=O)C=C1CC[C@@H]1[C@@H]2[C@@H](O)C[C@@]2(C)[C@H]1CC[C@]2(O)C(=O)CO | inactive |  |
| C=C(C)CNCC | inactive |  |
| CC1(C)S[C@@H]2[C@H](NC(=O)COc3ccccc3)C(=O)N2[C@H]1C(=O)O | inactive |  |
| C=CC[N+](C)(C)CC=C | inactive |  |
| C=CC(C)CCCC(C)(C)O (stereo not given) | inactive |  |
| O=C(O)c1ccc(C(=O)O)c(C(=O)O)c1 |  | 9.24% (inactive) |
| CCNC(=S)NCC | inactive |  |
